# Compound activity as filed in PubChem BioAssay.
# Rab9 prom act: activators of Rab9 promoter | Huh7 Rab9 promoter-luciferase reporter, luminescence, 24 h | Potency, µM (top dose mostly 9.22 µM), for the others: at the top dose activation, negative = inhibition, usual class: activators | hit rate 2.8% among 320,000; also: % of control where 0% means no effect; nearly all actives have a fitted effect of over 60% in size
#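 Huh7 cells stably carrying Rab9 promoter–luciferase reporter, plated 1500 cells/well, compound added after 2 h and incubated 24 h at 37 °C; luciferase luminescence then read after 10 min with detection reagent.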
# SMN2 splice enh: enhancers of SMN2 splice variant expression; HEK293 SMN2-luciferase splicing reporter, luminescence, 30-36 h; Potency, µM (titrated, usually from 46.1 µM), for the others: top-dose activity change, positive = activation, actives largely listed as activators; hit rate 2.8% among 210,000; also: % of control where 0% means no effect; nearly all actives have a fitted effect of over 55% in size
#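 HEK293 cells carry an SMN2 […]–luciferase reporter in which exon 7 inclusion puts luciferase in frame. Cells were plated 10-12 h before compound addition, then incubated 30-36 h at 37C. ONE-Glo luminescence was read; sodium butyrate at 4.5 mM final served as control.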
# FLuc modulator: firefly luciferase modulation, counter-screen for miR-21 project; P08659; purified FLuc, Km substrates, luminescence inhibition; Potency, µM (doses to about 57.5 µM), inactives show at the highest dose activity change, negative = inhibition, most hits filed as inhibitors; hit rate 6.9% among 360,000; AID 588342;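 also: plate controls were vehicle for no effect and reference inhibitor for full effect; nearly all actives have a fitted effect of over 55% in size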
# Target sequence (P08659 whole entry, looked up): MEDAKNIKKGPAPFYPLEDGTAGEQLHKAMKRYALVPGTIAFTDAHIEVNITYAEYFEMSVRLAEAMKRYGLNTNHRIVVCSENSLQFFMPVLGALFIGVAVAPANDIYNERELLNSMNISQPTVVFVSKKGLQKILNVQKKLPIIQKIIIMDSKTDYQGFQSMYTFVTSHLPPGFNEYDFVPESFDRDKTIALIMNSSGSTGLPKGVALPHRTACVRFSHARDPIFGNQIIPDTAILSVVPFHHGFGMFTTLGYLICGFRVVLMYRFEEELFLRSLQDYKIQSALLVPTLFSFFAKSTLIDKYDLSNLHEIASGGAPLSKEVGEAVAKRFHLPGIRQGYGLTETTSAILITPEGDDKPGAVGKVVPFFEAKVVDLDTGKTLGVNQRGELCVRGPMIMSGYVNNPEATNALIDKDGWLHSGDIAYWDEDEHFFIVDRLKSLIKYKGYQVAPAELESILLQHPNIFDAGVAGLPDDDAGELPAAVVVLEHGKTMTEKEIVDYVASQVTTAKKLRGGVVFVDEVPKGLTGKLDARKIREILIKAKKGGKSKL
#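 Purified P. pyralis luciferase (10nM final) with 10uM D-luciferin and 10uM ATP (Km levels) in 50mM Tris acetate pH 7.5, 10mM Mg acetate, 0.01% Tween-20, 0.05% BSA; qHTS 6-point titration, ~60 µM downward; luminescence read.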
# NPC1 prom act: activates the NPC1 promoter; Huh7 NPC1 promoter luciferase reporter, 24 h; Potency, µM (titrated, usually from 9.22 µM), for inactives: at the top dose activation, usual class: activators; hit rate 2.4% among 320,000; AID 485313; also: % of control where 0% means no effect; nearly all actives have a fitted effect of over 60% in size
#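 Huh7 cells stably carrying NPC1 promoter–luciferase, plated in Opti-MEM with 10% FBS for 2 h, were exposed to compound in DMSO for 24 h at 37 °C; luciferase reagent was added for 10 min and luminescence read.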
# ELG1 genotox: genotoxicity induction in ELG1-luciferase HEK293T cells. HEK293T ELG1-luciferase reporter, luminescence, 16 h. Potency, µM (doses to about 46 µM), inactives show top-dose activity change, positive = activation, actives largely listed as activators. hit rate 1.3% among 330,000; also: % of control where 0% means no effect; nearly all actives have a fitted effect of over 60% in size
#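 Step 1: seed 2,000 HEK293T ELG1-luciferase cells per well. Step 2: add compound or DMSO, incubate 16 hr at 37 °C. Step 3: ONE-Glo, 30 min at room temperature, read luminescence.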
# Numbers without * were called inactive; ? = inconclusive; · = no result shown; [ ] = dose if it differs, or a comment. This is a sample that favours compounds with a hit; in the whole collection about 7.4% have one here. Calls follow the shape of the dose curve; as a rule, active = well fitted curve in the direction sought with a large enough effect; inconclusive = small, poorly fitted or top-dose-only effect, or another doubt; inactive = no such curve, though single readings can be large; an effect the other way counts as inactive or inconclusive. Potency is read from the fitted curve at half-maximal effect.
SMILES,Rab9 prom act,SMN2 splice enh,FLuc modulator,NPC1 prom act,ELG1 genotox
Cc1ccc(NC(=O)COc2ccccc2)cc1Cl,0%,·,?,-5%,15%
COc1ccc(NC(=S)N2CCC(C(=O)c3ccc(C)cc3)CC2)cc1,-6%,·,?,1%,-3%
O=C(CSc1nccn1Cc1ccc(F)cc1)Nc1ccc2c(c1)OCO2,·,·,-14%,·,·
C/C(=N\Nc1ccc(Cl)c(C(=O)O)c1)c1ccc2c(c1)OCO2,1.6µM*,16µM*,15µM*,2.2µM*,?
O=C(O)c1ccccc1/C=N/NC(=O)c1cc(-c2ccco2)nc2ccccc12,14%,·,0.95µM*,-5%,-2%
CC(C)c1noc(-c2ccccc2OCC(=O)Nc2ccc([N+](=O)[O-])cc2)n1,·,·,-2%,·,·
N#CCC(=O)N1CC2(CC(c3cccc(NC(=O)COc4ccc(Cl)cc4)c3)=NO2)C[C@@H]1C(N)=O (stereo not given in full),-7%,·,15µM*,-4%,0%
C/C=C/C=C/C(=O)Nc1nccs1,?,-6%[1.84 µM],?,4%,11%
COc1ccc(-c2nnc(SCC(=O)c3ccc[nH]3)o2)cc1,1.6µM*,8.9µM*,4.3µM*,3.2µM*,?
CCC(C)[C@H](N)c1nnc(SCc2ccc(Cl)c(Cl)c2)o1 (stereo not given in full),·,-13%,1%,·,·
Cc1cc(=O)oc2ccc(OCC(=O)NCc3ccco3)cc12,1%,6%,1%,0%,-1%
CCN1/C(=C\C=C(C(C)=O)C(C)=O)Sc2ccccc21,-2%,17%,-18%,-8%,19%
CC(C)Oc1cccc(C(=O)N/N=C/c2ccoc2)c1,24%,·,11µM*,16%,?
COc1ccc(C(=O)Nc2ccccc2C(=O)O)cc1Cl,3.5µM*,-2%[1.84 µM],5.4µM*,?,?
COc1ccc(C(=O)N/N=C(/C)c2cccc(NC(=O)C(F)(F)F)c2)cc1,?,10µM*,11µM*,3.5µM*,?
Nc1ccc(C(=O)N/N=C/c2ccccc2)cc1,3.2µM*,?,11µM*,?,?
CN(Cc1ccco1)c1ncnc2ccc(-c3ccc4c(c3)OCCO4)cc12,-17%,·,-16%,-17%,·
Cc1ccnc(NC(=O)c2ccc3c(c2)NC(=O)C(C)S3)c1 (stereo not given),0.63µM*,·,1.9µM*,0.71µM*,?
CCOC(=O)c1c(C)c(C(=O)Nc2ccc3c(c2)OCO3)c(C)n1C,1%,-29%,-13%,5%,2%
COc1ccc(N2CC3=C(C2=O)C(c2ccc(Br)cc2)NC(=O)N3C)cc1 (stereo not given),·,15%,-1%,·,·
O=C(N/N=C/c1cc2c(cc1Br)OCO2)c1ccccn1,1.3µM*,·,2.7µM*,2.5µM*,?
C/C=C\C=C/C(=O)Nc1cccc(C2=NOC3(C2)C[C@@H](C(N)=O)N(C(=O)CCCCC)C3)c1 (stereo not given in full),-5%,·,13µM*,-39%,2%
CN(C)c1ccc(/C=C2\N=C(C(C)(C)C)OC2=O)cc1,-4%,·,1.5µM*,1%,0%
c1ccc(-c2cc(N3CCCCCC3)n[nH]2)cc1,?,?,21µM*,?,16µM*
O=C(Nc1ccc(N2CCOCC2)c(Cl)c1)c1ccc(Cl)cc1,29%,-86%,17µM*,14%,-16%
SMILES,Rab9 prom act,SMN2 splice enh,FLuc modulator,NPC1 prom act,ELG1 genotox
NS(=O)(=O)c1cc(C(=O)NNC(=O)c2ccc3c(c2)OCO3)ccc1Cl,·,·,·,·,11%
CCc1cc2c(=O)c(-c3ccc4c(c3)OCCO4)coc2cc1OS(C)(=O)=O,3.5µM*,22µM*,4.8µM*,2.8µM*,7%
O=C(O)c1ccc(COc2ccc3c(c2)CCC3)cc1,?,·,5.4µM*,?,9%
COc1ccc(C(=O)Nc2ccc(NC(=O)c3ccco3)cc2)cc1,11%,·,-9%,0%,?
CN1CCN(CC(=O)N(C)c2nc(-c3ccccc3)cs2)CC1,2.8µM*,-35%,15µM*,4µM*,?
O=C(NN=C(Cc1ccccc1)Cc1ccccc1)c1ccccc1O,-18%,1%,12µM*,-6%,1%
CC(NC(=O)CSc1nnc(-c2cccnc2)n1N)c1ccccc1 (stereo not given),2%,10%,-3%,2%,0%
CC(C)c1cc2cc3ccc(=O)oc3cc2o1,?,·,12µM*,?,?
Cc1cccc(NC(=O)Nc2ccc(Cl)cc2)n1,?,·,?,25%,16%
O=C(NCc1ccccc1)C12CC3CC(CC(C3)C1)C2,29%,-8%,-1%,-2%,-7%
Cc1cccc2nc(COc3ccc(Cl)c4cccnc34)cn12,?,?,12µM*,21%,?
CC(C)c1ccc(NC(c2nnc(-c3ccccc3)o2)c2ccc(F)cc2Cl)cc1 (stereo not given),·,·,0%,·,·
Cc1nc2nc(NC(=O)c3ccc(C(C)(C)C)cc3)[nH]n2c(=O)c1C,·,6%,-13%,·,·
Cc1ccc(C(=O)n2cnc3ccccc32)cc1C,8%,·,12µM*,-2%,0%
CC(=O)Nc1cc(-c2nc3ccccc3s2)ccc1C,·,20%,6.7µM*,·,·
Cc1ccc(NC(=O)CCc2c(C)nn(-c3ccc(N4CCOCC4)nn3)c2C)cc1,25%,·,?,6%,11%
CCn1c(/C=C/c2c[nH]c3ccccc23)nc2ccccc2c1=O,1.4µM*,·,5.4µM*,1.6µM*,2.6µM*
CCCc1cc(-c2n[nH]c(C)c2-c2ccc(C(=O)OCC)o2)c(O)cc1O,1%,-17%,-2%,-4%,-12%
CCC(C)c1ccc(OCC(=O)Nc2cccc(-c3nc4ncccc4o3)c2)cc1 (stereo not given),·,3%,7.6µM*,·,·
O=C(Nc1cccc(-c2nc3ccccc3[nH]2)c1)c1ccco1,0%,5%,15µM*,13%,-9%
NCC1OC(n2cnc3c(=O)[nH]c(N)nc32)C(O)C1O (stereo not given),·,2%,·,·,·
Cc1cccc(OCC(=O)Nc2ccc(S(=O)(=O)N(Cc3ccccc3)c3ccccc3)cc2)c1,·,·,0%,·,·
Cc1oc(C(=O)O)cc1COc1ccc2c3c(c(=O)oc2c1C)CCCC3,11%,5%,-4%,9%,2%
O=C(N/N=C\c1ccc(Oc2ccccc2)cc1)c1csnn1,2.2µM*,16µM*,2.7µM*,3.5µM*,?
Cc1cc2c(c3oc(=O)c4ccccc4c13)CN(Cc1ccc(F)cc1)CO2,·,-6%,-11%,·,·
CCCCCCCCC/C(=N\O)c1ccccn1,?,-74%,17µM*,?,?
Nc1n[nH]c(-c2ccccc2)n1,-3%,-5%,1%,3%,1%
O=S(=O)(CCc1nc2ccccc2s1)c1ccc(Cl)cc1,-4%,-4%,2%,-4%,-1%
Cc1cccc(N2C(=O)CSC23C(=O)N(CC(=O)NCCc2ccccc2)c2ccccc23)c1 (stereo not given),·,·,-1%,·,·
